We go through 52 molecules from ChEMBL document CHEMBL4808148, “HDAC6 screening dataset using tau-based substrate in an enzymatic assay yields selective inhibitors and activators” (2021).

The target of test [1] is T1, Protein deacetylase HDAC6 (Homo sapiens) (UniProt Q9UBN7).
T1 sequence (whole entry): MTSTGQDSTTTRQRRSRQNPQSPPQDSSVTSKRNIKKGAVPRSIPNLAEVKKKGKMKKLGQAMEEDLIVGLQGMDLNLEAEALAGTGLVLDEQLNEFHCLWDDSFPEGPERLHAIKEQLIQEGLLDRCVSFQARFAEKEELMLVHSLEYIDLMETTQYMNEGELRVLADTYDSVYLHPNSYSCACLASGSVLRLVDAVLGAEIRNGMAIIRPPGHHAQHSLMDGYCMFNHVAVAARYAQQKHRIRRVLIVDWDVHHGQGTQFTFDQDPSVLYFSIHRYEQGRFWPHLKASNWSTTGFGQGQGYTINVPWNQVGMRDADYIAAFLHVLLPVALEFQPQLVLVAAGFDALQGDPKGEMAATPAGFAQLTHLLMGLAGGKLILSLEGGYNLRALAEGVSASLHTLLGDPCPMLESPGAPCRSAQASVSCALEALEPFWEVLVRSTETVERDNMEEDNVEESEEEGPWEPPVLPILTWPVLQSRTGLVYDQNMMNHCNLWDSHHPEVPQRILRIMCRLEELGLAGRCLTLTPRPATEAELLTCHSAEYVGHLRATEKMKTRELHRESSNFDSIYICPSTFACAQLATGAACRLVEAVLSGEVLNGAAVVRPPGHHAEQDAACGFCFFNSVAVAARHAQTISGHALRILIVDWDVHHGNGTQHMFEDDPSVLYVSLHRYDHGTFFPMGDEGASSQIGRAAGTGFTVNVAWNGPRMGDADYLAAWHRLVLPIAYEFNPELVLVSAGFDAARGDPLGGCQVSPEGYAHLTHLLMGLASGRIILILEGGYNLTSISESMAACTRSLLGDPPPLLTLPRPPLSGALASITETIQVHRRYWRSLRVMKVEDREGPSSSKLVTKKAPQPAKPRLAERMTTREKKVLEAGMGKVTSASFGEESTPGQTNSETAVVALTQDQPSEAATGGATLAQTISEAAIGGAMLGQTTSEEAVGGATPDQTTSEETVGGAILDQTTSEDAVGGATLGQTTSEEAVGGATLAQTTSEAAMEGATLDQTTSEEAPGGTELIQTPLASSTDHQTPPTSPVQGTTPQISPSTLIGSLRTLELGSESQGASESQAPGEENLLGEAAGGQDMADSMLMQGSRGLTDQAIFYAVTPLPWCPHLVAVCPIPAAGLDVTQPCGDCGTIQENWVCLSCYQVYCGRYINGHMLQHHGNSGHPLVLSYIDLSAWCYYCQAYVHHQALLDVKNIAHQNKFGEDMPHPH
Conditions: at 10 µM.

Test [2] addresses Protein deacetylase HDAC6 (Homo sapiens) (UniProt Q9UBN7). The settings on record: at 10 µM. The source holds these as a separate data set.

Among all 5,600 compounds or so, about 150 (2.7%) showed an effect of 50% or more. For the sample, strong results were picked, then their nearest neighbours and some compounds at random.

As to `N=C(N)NCCC[C@H](N)C(=O)NCC(=O)N[C@@H](CC(=O)O)C(=O)N[C@@H](CO)C(=O)O`, the inhibition in test [1] was 5.37%.
For the molecule `CCOc1ccc2nc(S(N)(=O)=O)sc2c1`, the inhibition in test [1] was 1.88%.
In the case of `Cc1nc(-c2ccc(OCC(C)C)c(C#N)c2)sc1C(=O)O`, the inhibition in test [1] was 98.8%.
On the same count and under the same terms, as for `CCN1C(C)(C)CC(Oc2ccc(C(=O)Nc3ccc(NC(=O)Nc4cc(C(C)(C)C)on4)cc3)nc2)CC1(C)C`, the figure is 8.01%; as for `COc1cc2c(NC3CCN(C)CC3)nc(N3CCCN(C)CC3)nc2cc1OCCOCCN(C)C`, 4.62%.
On the same count and under the same terms, as for `Nc1cc2c3ccccc3ccc2c2ccccc12`, the figure is 23.6%.
Still for that read-out and setting: as for `CC(C)(C)/[N+]([O-])=C/c1ccc(S(=O)(=O)O)cc1S(=O)(=O)O`, the figure is -5.01%.
For the molecule `Cc1noc(C)c1-c1cc(O)cc(C(O)c2ccccc2)c1` (configuration not stated), in test [1], the inhibition was determined as 2.55%.
Turning to `N[C@@H](C(=O)O)c1ccc(O)c(C(=O)O)c1`, in test [1], the inhibition is -2.24%.
Still for that read-out and setting: as for `COc1ccc(Cc2cnc(N)nc2N)cc1OC`, the figure is -3.93%; as for `COC(=O)CC1CC(c2ccc(O)cc2)=NO1` (configuration not stated), 68.8%.
Same read-out and setting: as for `COc1ccc(-n2c(SCc3nc(-c4ccc(C)cc4)no3)nnc2-c2ccncc2)cc1`, the figure is -7.03%; as for `C[C@H](NCc1ccc(OCc2ccccc2F)cc1)C(N)=O`, 69.9%.
As to `O=C(O)c1cc(N2N=C(C(F)(F)F)/C(=C/c3ccc(-c4ccccc4)o3)C2=O)ccc1Cl`, the inhibition in test [1] was -1.26%.
The same measure, in the same setting: as for `Cc1cccc(C)c1NC(=O)/N=C1\CCCN1C`, the figure is -2.32%.
As to FLUPENTIXOL, CHEMBL6066864, the inhibition in test [2] was 14.4%.
Regarding `O=C(NO)c1ccc(O)c(O)c1`, the inhibition in test [1] came to 56.3%.
Same read-out and setting: as for `Fc1ccc(-c2nc(-c3c(F)cccc3F)[nH]c2-c2ccncc2)cc1`, the figure is -5.55%; as for `Cc1[nH]nc(C(F)(F)F)c1Cc1sc2c(c1C(=O)N1C[C@](C)(O)CO1)c(=O)n(C)c(=O)n2C(C)C`, 7.6%.
As to `Clc1cccc(/C=N/C=N/c2cccc(Cl)c2)c1`, the inhibition in test [1] is 1.42%.
Turning to `COc1cccc(N2CCN(C3=Nc4c(F)cccc4[C@H](CC(=O)O)N3c3cc(C(F)(F)F)ccc3OC)CC2)c1`, the inhibition in test [1] is -7.43%.
Same read-out and setting: as for `CCCn1c(=O)c2[nH]c(-c3cnn(Cc4cccc(C(F)(F)F)c4)c3)nc2n(CC)c1=O`, the figure is 2.86%; as for `COc1ccc(COc2ccc(Cc3cnc(N)nc3N)cc2OC)cc1`, 58.8%.
The same measure, in the same setting: as for `O=C(Nc1ccc([N+](=O)[O-])cc1O)Nc1ccccc1Br`, the figure is 61.6%.
On the same count and under the same terms, as for `CO/N=C1\C[C@@H](C(=O)NC[C@@H](O)c2ccccc2)N(C(=O)c2ccc(-c3ccccc3C)cc2)C1`, the figure is -5.99%; as for `CC[C@@H](Nc1c(Nc2cccc(C(=O)N(C)C)c2O)c(=O)c1=O)c1ccc(C)o1`, -5.03%; as for `O=c1ccc2c(OCCCCOc3ccccc3)c3ccoc3cc2o1`, -4.23%.
With CARBOPLATIN, CHEMBL1351, the inhibition in test [2] is -2.28%.
`COc1cc2nc(C3CC3)nc(N3CCN(c4ccccc4OC)CC3)c2cc1OC`: the inhibition in test [1] is 0%.
Consider `Cc1cc(OCC(=O)O)cc(C)c1Cc1ccc(O)c(C(C)C)c1`, for which the inhibition in test [1] is -5.84%.
As for `Cc1ccccc1/N=N/c1ccc(/N=N/c2c(O)ccc3ccccc23)c(C)c1`, the inhibition in test [1] is 0.88%.
Take `CCN(c1ccccc1)c1cc(NC)[n+](C)c(C)n1`: the inhibition in test [1] was -1.77%.
The same measure, in the same setting: as for `CCOc1ccc(NC(=S)N2CCC(C(O)(c3ccccc3)c3ccccc3)CC2)cc1`, the figure is -1.16%; as for `CCN(CCNC(=O)Nc1ccccc1Br)c1cccc(C)c1`, -8.23%; as for `O=C(O)Cc1nn(Cc2nc3cc(C(F)(F)F)ccc3s2)c(=O)c2ccccc12`, -1.1%.
As for `O=C(/C=C/C=C/c1ccc2c(c1)OCO2)N1CCCCC1`, in test [1], the inhibition came out at 61.2%.
For “ACRIFLAVINE HYDROCHLORIDE, CHEMBL5219995”, the inhibition in test [2] came out at 7.54%.
Regarding `Fc1ccc(-c2cncc(CN3CCN(c4cccc5c4OCCO5)CC3)c2)cc1`, the inhibition in test [1] came to 2%.
The same measure, in the same setting: as for `COc1ccc2nc(NC(=O)Nc3ccccc3)sc2c1`, the figure is 58.2%.
Take `Cc1cc(/C(=C\Nc2ccc(Cl)cc2)C(=O)Nc2ccc(Cl)cc2)on1`: the inhibition in test [1] was -2.63%.
Same read-out and setting: as for `COc1ccc(C2C(=O)c3ccccc3C2=O)cc1`, the figure is 97.2%.
Turning to `COc1ccc2c(c1)C(C(=O)N(Cc1ccc(N(C)C)cc1)c1ccc(C(C)C)cc1)CCC2` (configuration not stated), the inhibition in test [1] is -3.38%.
For `N=C(N)NCCSSCCNC(=N)N`, the inhibition in test [1] was -3.98%.
Regarding `Cc1ccc(C)c(OCCCC(C)(C)C(=O)O)c1`, the inhibition in test [1] was 4.07%.
The same measure, in the same setting: as for `O=C1Nc2c(ccc(Cl)c2Cl)/C1=N\O`, the figure is 1.23%; as for `COc1cc2nc(N3CCN(C(=O)COc4c(OC)cccc4C(C)C)CC3)nc(N)c2cc1OC`, 4.56%.
Regarding `O=C(/C=C/c1ccc(O)c2c1[C@@H](C(=O)O[C@H](Cc1ccc(O)c(O)c1)C(=O)O)[C@H](c1ccc(O)c(O)c1)O2)O[C@H](Cc1ccc(O)c(O)c1)C(=O)O`, the inhibition in test [1] was 3.93%.
The same measure, in the same setting: as for `O=C(O)COc1ccc(/C=C2\SC(=O)NC2=O)cc1`, the figure is 95%.
With `O=C(O)[C@H](Cc1c[nH]c2ccccc12)N1C(=O)c2ccccc2C1=O`, the inhibition in test [1] was 3.67%.
For `NCCNc1ccc(NCCN)c2c1C(=O)c1ccncc1C2=O`, the inhibition in test [1] is 62.5%.
Still for that read-out and setting: as for `COC(=O)Nc1nc2cc(C(=O)c3ccccc3)ccc2[nH]1`, the figure is 6.52%.
Same read-out and setting: as for `O=C(O)CC/C=C\C[C@@H]1CO[C@H](c2ccccc2Cl)O[C@@H]1c1ccccc1O`, the figure is 11.4%.

The term inhibition denotes the relative decrease from the control value, in per cent.
